From PubChem
This is a sample that favours compounds with a hit; in the whole collection about 7.3% have one here.
ELG1 genotoxic: genotoxicity induction in ELG1-luciferase HEK293T cells; Potency, µM (highest dose often 46 µM), for the others: at the highest dose activity change, positive = activation, hits mostly activators; HEK293T ELG1-luciferase reporter, luminescence, 16 h; AID 504466; 330,000 tested, 1.3% active; further: % of control where 0% means no effect; nearly all actives have a fitted effect of over 60% in size
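Reporter readout depends on ELG1 protein level, which increases with genetic stress. After 16 hr compound exposure at 37 °C, luciferase activity was quantified using ONE-Glo.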
uPA generation: inhibitors of cell surface uPA generation; cell surface uPA generation assay, qHTS; Potency, µM (doses to about 38.3 µM), inactives show at the top dose activity change, negative = inhibition, most hits filed as inhibitors; 330,000 tested, 0.31% active; active means well fitted inhibition curve with a large enough effect; inconclusive means small, poorly fitted or top-dose-only effect; inactive means no such curve, though single readings can be large or run the other way; tested in mouse RAW 264.7 cells; further: on the % scale 0 is the no-effect control and ±100 the full control effect; nearly all actives have a fitted effect of over 55% in size
Rab9 promoter act: activators of Rab9 promoter. Huh7 Rab9 promoter-luciferase reporter, luminescence, 24 h. Potency, µM (series often up to 9.22 µM), inactives show at the highest dose activation, negative = inhibition, hits mostly activators. 320,000 tested, 2.8% active. AID 485297; further: % of control where 0% means no effect; nearly all actives have a fitted effect of over 60% in size
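Cell-based reporter: Huh7 stable for Rab9 promoter-driven luciferase, plated in reduced-serum medium with 10% FBS at 1500 cells/well, compound-treated 24 h at 37 °C, luminescence read after 10 min reagent.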
SMN2 splice up: enhancers of SMN2 splice variant expression; AID 1458; HEK293 SMN2-luciferase splicing reporter, luminescence, 30-36 h; 210,000 tested, 2.8% active; Potency, µM (titrated, usually from 46.1 µM), inactives show top-dose activity change, positive = activation, most hits filed as activators; further: % of control where 0% means no effect; nearly all actives have a fitted effect of over 55% in size
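qHTS luciferase splicing reporter: luminescence rises when SMN2 exon 7 is included in transfected HEK293 cells. Compound exposure lasted 30-36 h at 37C, with 4.5 mM final sodium butyrate as control, followed by a ONE-Glo read.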
NPC1 prom act: activators of NPC1 promoter | 320,000 tested, 2.4% active | Potency, µM (doses to about 9.22 µM), without a hit: at the top dose activation, most hits filed as activators | AID 485313 | Huh7 NPC1 promoter luciferase reporter, 24 h; further: % of control where 0% means no effect; nearly all actives have a fitted effect of over 60% in size
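NPC1 promoter–luciferase Huh7 cells; 24 h compound; luminescence.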
FLuc counter: counter-screen for miR-21 project: firefly luciferase inhibitors or activators | purified FLuc, Km substrates, luminescence inhibition | Potency, µM (titrated, usually from 57.5 µM), inactives show at the top dose activity change, negative = inhibition, actives largely listed as inhibitors | 360,000 tested, 6.9% active;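 further: plate controls were vehicle for no effect and reference inhibitor for full effect; nearly all actives have a fitted effect of over 55% in size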
Target sequence (P08659 whole entry, looked up): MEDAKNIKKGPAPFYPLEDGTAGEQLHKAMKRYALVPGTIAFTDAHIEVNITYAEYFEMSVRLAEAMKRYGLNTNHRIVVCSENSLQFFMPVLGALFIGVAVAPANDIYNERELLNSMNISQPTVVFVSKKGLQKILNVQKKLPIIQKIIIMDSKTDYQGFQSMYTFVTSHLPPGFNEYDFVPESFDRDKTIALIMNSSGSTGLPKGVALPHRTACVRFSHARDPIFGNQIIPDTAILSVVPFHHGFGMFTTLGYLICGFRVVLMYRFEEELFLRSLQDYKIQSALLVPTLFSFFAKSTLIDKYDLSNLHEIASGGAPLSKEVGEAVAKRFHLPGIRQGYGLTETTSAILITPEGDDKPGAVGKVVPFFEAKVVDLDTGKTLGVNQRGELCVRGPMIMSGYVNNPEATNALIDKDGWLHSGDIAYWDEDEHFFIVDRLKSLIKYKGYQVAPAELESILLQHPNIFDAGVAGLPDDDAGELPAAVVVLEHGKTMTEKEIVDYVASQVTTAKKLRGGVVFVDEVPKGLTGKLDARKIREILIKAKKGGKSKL
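Purified P. pyralis luciferase, 10 nM final, with Km-level 10 uM D-luciferin and 10 uM ATP in 50 mM Tris acetate pH 7.5, 10 mM Mg acetate, 0.01% Tween-20, 0.05% BSA; 6-point qHTS titration about 60 µM downward; luminescence read.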
Starred values were filed as active, the others as inactive; ? = inconclusive; . = no result shown; [ ] = remark or other dose. Unless noted, the call rests on the fitted dose curve; in most records, active means well fitted curve in the direction sought with a large enough effect; inconclusive means small, poorly fitted or top-dose-only effect, or another doubt; inactive means no such curve, though single readings can be large; an effect the other way counts as inactive or inconclusive. Potency means the concentration at half of the fitted maximal effect.

SMILES	ELG1 genotoxic	uPA generation	Rab9 promoter act	SMN2 splice up	NPC1 prom act	FLuc counter
CCc1nnc(SC(CC)C(=O)Nc2cc(C)ccc2C)c2cc3occc3n12 (configuration not stated)	.	.	.	.	.	-13%
COCC(C)NC(=O)c1cc(-c2ccc(O)cc2)on1 (configuration not stated)	?	-27%	25%	9%	27%	-20%
O=C(NCc1ccccc1)NC(O)C(Cl)(Cl)Cl (configuration not stated)	5%	-2%	4%	.	-5%	1%
COc1cccc(NC(=O)c2nnn(CCc3ccccc3)c2N)c1	?	?	28%	?	28%	15µM*
Cc1cc(C)n(/N=C/c2ccc(O)cc2)c(=O)c1C#N	0%	-2%	-2%	.	-2%	1%
O=c1[nH]c(-c2ccco2)nc2sc3c(c12)CCCC3	9.2µM*	-9%	1.6µM*	1µM*	2µM*	3µM*
Cc1nc2ncccn2c1-c1csc(NCc2ccco2)n1	16%	-8%	-8%	-24%	0%	-16%
Cc1ccc(NC(=O)C2C(=O)N(C)c3ccccc32)cc1 (configuration not stated)	9%	-2%	25%	?	18%	4.8µM*
O=C(N/N=C/c1cccnc1)c1ccc(F)cc1	14%	-6%	?	.	27%	13µM*
CCOC(=O)c1cc(-c2ccccc2)n(-c2cccc(C(=O)NC(C)CC)c2)c1C (configuration not stated)	.	.	.	.	.	-2%
CN(C)c1ccc(C(=O)OCC(=O)NCCNC(=O)COC(=O)c2ccc(N(C)C)cc2)cc1	?	16%	1.4µM*	.	4µM*	4.8µM*
Cc1ccc(OCc2cc(C(=O)NC(C)Cc3cccnc3)no2)cc1C (configuration not stated)	15%	-4%	?	.	?	13µM*
CCC(=O)N1CCc2cc(Br)cc(S(=O)(=O)CCC(=O)NCCc3ccccc3Cl)c21	.	.	.	-4%	.	-13%
Cc1cccc(NC(=O)c2cc(-c3cc(C)ccc3O)n[nH]2)c1	?	-8%	?	.	1.1µM*	3µM*
COc1ccc2c(c1)-c1nc(NC(=O)c3ccco3)sc1CC2	13%	-7%	19%	.	14%	19µM*
CCN(C(=O)C(=O)Nc1ccc2nc3n(c(=O)c2c1)CCCCC3)c1ccc(F)cc1	.	.	.	9%	.	3%
COC(=O)Cc1c(C)c2cc3c(c(C)c2oc1=O)OCN(CCc1ccc(F)cc1)C3	.	.	.	-18%	.	0%
COc1ccc(CC(=O)Nc2nc(-c3cc(OC)ccc3OC)cs2)cc1	-10%	9%	-5%	-39%	-8%	-3%
CC1CCN(C(=O)C(C)OC(=O)CSc2ccc([N+](=O)[O-])cc2)CC1 (configuration not stated)	-3%	-12%	1%	.	0%	0%
O=C(COC(=O)C12CC3CC(CC(O)(C3)C1)C2)Nc1ccccc1OC(F)F	-1%	0%	-4%	18%	7%	?
CCOC(=O)c1ccccc1NC(=O)c1ccc2c(SCC(=O)O)c3c(nc2c1)CCCC3	-2%	5%	-1%	.	-2%	-2%
Cc1nc(NC(=O)c2ccccc2)sc1-c1csc(Nc2cccc(F)c2)n1	-16%	.	9%	-14%	-5%	13µM*
COc1cc(Cl)ccc1OCc1cc(C(=O)N2C[C@]3(C)C[C@H]2CC(C)(C)C3)no1	?	-16%	1.8µM*	.	?	19µM*
CCNC(=S)NNC(=O)c1cc(-c2ccc(OC)cc2)nc2ccccc12	?	-14%	?	7.9µM*	?	0.076µM*
O=C(c1cc2ccccc2oc1=O)N(Cc1ccccc1F)C1CCS(=O)(=O)C1 (configuration not stated)	?	11%	?	.	24%	17µM*
SMILES	ELG1 genotoxic	uPA generation	Rab9 promoter act	SMN2 splice up	NPC1 prom act	FLuc counter
COc1ccccc1NC(=O)c1cn(-c2ccccc2)nc1-c1ccccc1	.	.	.	.	.	-12%
Cc1ccn2c(Nc3ccc4c(c3)OCCO4)c(-c3ccc(N(C)C)cc3)nc2c1	.	.	.	?	.	-17%
O=[N+]([O-])c1ccc2c(c1)nc1n2CCN(C2CCCCC2)C1	?	0%	2.5µM*	14µM*	?	15µM*
O=[N+]([O-])c1cccc(-c2csc(Nc3ccccc3)n2)c1	3%	-3%	?	.	4%	13µM*
CCOc1ccc2nc(/N=C/c3c(C)[nH]n(-c4ccc(C)cc4)c3=O)sc2c1	16%	-9%	?	14µM*	?	4.8µM*
Cc1cccc(OCC(=O)Nc2ccc(S(=O)(=O)N(Cc3ccccc3)c3ccccc3)cc2)c1	.	.	.	.	.	0%
COC(=O)c1cccc(CN2C(=O)SC(Nc3ccc(C)cc3)C2=O)c1 (configuration not stated)	0%	8%	7%	-8%	-3%	-3%
COc1cc2ccccc2cc1C(=O)Nc1ccc(C)cc1	?	20µM*	3%	.	18%	3µM*
Cn1c(=O)n(-c2ccc3c(c2)OCO3)c2nc(-c3ccccc3)nc(C(N)=O)c21	.	.	.	0%	.	-9%
Cc1c(NC(=O)c2ccc(N3CCCC3)c([N+](=O)[O-])c2)cccc1-c1nc2ccccc2s1	-5%	-2%	17%	-37%	1%	2.7µM*
Cc1ccc(Cc2cnc(NC(=O)c3cccs3)s2)cc1	-1%	-9%	?	14µM*	2.8µM*	2.7µM*
CCOC(=O)Cc1nn(CC)c(=O)c2ccccc12	2%	6%	-11%	.	-1%	-1%
O=C(Nc1cnc(N2CCC(N3CCCCC3)CC2)c(C(=O)O)c1)c1ccc(Br)cc1	.	.	.	.	.	-10%
C#CCNC(=O)/C=C/c1ccc(C)cc1	?	?	4µM*	13µM*	3.2µM*	11µM*
O=C(/C=N/NC(=O)c1ccccc1Br)c1ccccc1	6%	-2%	20%	7%	7%	9.5µM*
CCc1cc2cc(C(=O)Nc3ccc(F)cc3)sc2s1	13%	-2%	2.5µM*	36%	?	?
O=C(CSc1ccc([N+](=O)[O-])cn1)Nc1ccc2c(c1)OCCO2	3%	-13%	0%	-6%	0%	?
c1ccc(-c2cn3c4c(sc3n2)CCCC4)cc1	0.082µM*	?	0.5µM*	?	0.45µM*	0.15µM*
O=C(/C=C/Nc1cccc(O)c1)c1ccccc1	?	?	23%	?	?	0.17µM*
Cc1ccccc1-c1noc(-c2ccccc2F)n1	6.5µM*	.	2.2µM*	?	2.5µM*	1.9µM*
CC(=O)Nc1ccc2c(c1)nc(CCNC(=O)c1ccccc1)n2C	1%	6%	0%	-17%	5%	-5%
Cc1nc(-c2ccccc2)sc1-c1ccc(SCC(=O)NCc2ccc(F)cc2)nn1	.	.	.	.	.	2%
